Our source for the PBM binding z-score values is the supplement of paper PMC6555819.

Holding throughout (test): PBM binding z-score (relative to random genomic background probes); higher = stronger binding; sequences stand for … in GC…GCGATTGACAGCGTAGAATGAAGG
In assay [1] the test system is FXR:RXRa (NR concentration 270 nM, RXRa partner concentration 90 nM). In a few lines:
(§1)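 On custom Agilent 4×180K arrays, double-stranded probes with 34-nt variable regions carried direct-repeat seeds, single-nucleotide variants, half-site ablations or random human genomic background. Ligand-free nuclear receptor dimers were applied for 1 h, and binding was read with antibodies against each partner (one per run). Binding z-scores come from regression-normalized fluorescence, with the random background probes as reference.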

The subject of assay [2] is LXRa:RXRa (NR concentration 270 nM, RXRa partner concentration 90 nM). In a few lines:
as §1

Assay [3] deals with LXRa homodimer (NR concentration 270 nM). In a few lines: as §1
Assay [4] relates to LXRb:RXRa (NR concentration 270 nM, RXRa partner concentration 90 nM). In outline: as §1
Assay [5] relates to LXRb homodimer (NR concentration 270 nM). In outline: as §1
The subject of assay [6] is PPARa:RXRa (NR concentration 270 nM, RXRa partner concentration 90 nM). In outline: as §1
In assay [7] the test system is PPARg:RXRa (NR concentration 180 nM, RXRa partner concentration 90 nM). In a few lines: as §1
Assay [8] relates to PPARg:RXRa 270nM:90nM, anti-RXR (NR concentration 270 nM, RXRa partner concentration 90 nM). In a few lines: as §1
For assay [9], the system named is PPARg:RXRa 30nM:10nM, anti-RXR (NR concentration 30 nM, RXRa partner concentration 10 nM). In a few lines: as §1
For assay [10], the system named is PPARg:RXRa 90nM:30nM, anti-RXR (NR concentration 90 nM, RXRa partner concentration 30 nM). In a few lines: as §1
Assay [11] deals with PPARg:RXRa DBDmut IVT, anti-RXR (DBD mutation: RXRa K156A/R161A, NR concentration 270 nM, RXRa partner concentration 90 nM). In a few lines: as §1
In assay [12] the test system is PPARg:RXRa IVT, anti-PPARg (NR concentration 270 nM, RXRa partner concentration 90 nM). In a few lines: as §1
Assay [13] concerns PPARg DBDmut:RXRa IVT, anti-PPARg (DBD mutation: PPARg1 K132A/R137A, NR concentration 270 nM, RXRa partner concentration 90 nM). In a few lines:
as §1

The subject of assay [14] is PPARg DBDmut IVT, anti-PPARg (DBD mutation: PPARg1 K132A/R137A, NR concentration 270 nM). In a few lines:
as §1

Assay [15] deals with PPARg homodimer (NR concentration 180 nM). In a few lines:
as §1

The test system of assay [16] is PXR:RXRa (NR concentration 270 nM, RXRa partner concentration 90 nM). In a few lines: as §1
Assay [17] deals with PXR homodimer (NR concentration 270 nM). In outline:
as §1

Assay [18] has as its system RARa:RXR (NR concentration 270 nM, RXRa partner concentration 90 nM). In outline: as §1
Assay [19] has as its system RARa homodimer (NR concentration 270 nM). In outline:
as §1

The test system of assay [20] is RARb:RXRa (NR concentration 270 nM, RXRa partner concentration 90 nM). In outline: as §1

Regarding CTCGAAAGGTCGTGCTCAGGTGAATATACCAAAC, the PBM binding z-score in [1] came to 5.33; in assay [2], 4.19; in [3], 0.375; in assay [4], 3.82; in assay [5], 0.534; in assay [6], 5.05. Also, the PBM binding z-score in assay [7] came out at 2.81; in assay [8] it was 3.84; in [9] it was 1.1; in assay [10], 2.6; in assay [11] it was 0.879; in assay [12], 2.15. Also, the PBM binding z-score is 0.682 in assay [13]; 0.68 in assay [14]; 1.34 in assay [15]; 3.6 in [16]; 0.506 in assay [17]; 4.28 in [18]. Also, the PBM binding z-score turned out to be 0.678 in assay [19] and 3.92 in assay [20].

For the sequence CCTTACGGATCACTCCAGGTTATAGCATCGGAGT, the PBM binding z-score in assay [1] came to 0.957; in assay [2], 3.48; in assay [3] it was 1.36; in assay [4], 0.889; in [5], 0.62; in [6], 0.155. The PBM binding z-score in [7] was 0.486; in assay [8] it was -0.0175; in assay [9], -0.194; in assay [10], -0.283; in assay [11], 0.299; in assay [12] it was 0.0369. The PBM binding z-score came to 0.0149 in assay [13]; 0.787 in assay [14]; 1 in assay [15]; 0.823 in assay [16]; 0.761 in assay [17]; 0.748 in assay [18]. For the same sequence, the PBM binding z-score was determined as 1.26 in assay [19] and 0.105 in assay [20].

Take CCTGCTAGGTCAATGGTCAGGTAAAGCAGCTCGC: the PBM binding z-score in assay [1] is 3.13; in assay [2] it was 2.29; in assay [3] it was -0.153; in [4], 1.46; in assay [5] it was -0.313; in assay [6], 3.36. For the same sequence, the PBM binding z-score in assay [7] is 4.48; in [8] it was 5.09; in assay [9], 2.62; in assay [10] it was 4.62; in assay [11], 4.38; in assay [12], 4.23. The PBM binding z-score was 0.154 in assay [13]; -0.732 in assay [14]; 1.38 in assay [15]; 0.832 in [16]; -0.154 in assay [17]; 1.93 in assay [18]. Further, the PBM binding z-score in [19] was -0.238; in [20] it was 3.81.

With ACAATTAGTTGACTTAGGGCAACCGATACGACGC, the PBM binding z-score in assay [1] turned out to be 0.279; in [2], 0.33; in assay [3], 0.565; in assay [4] it was 0.0599; in assay [5], 0.612; in assay [6], 0.00256. Also, the PBM binding z-score in assay [7] was found to be 1.03; in assay [8] it was 0.396; in [9], 0.353; in assay [10], 0.139; in assay [11], 0.0819; in assay [12], 0.506. Also, the PBM binding z-score is 0.981 in assay [13]; 1.45 in [14]; 0.921 in assay [15]; -0.00518 in [16]; 0.761 in [17]; 0.318 in assay [18]. Moreover, the PBM binding z-score in [19] is 0.646; in assay [20], 0.888.

With GTACCAAGGAGAATAGGTCGTTGATGAGTAGGCG, the PBM binding z-score in assay [1] is -0.287; in [2] it was -0.0565; in [3], -0.284; in [4], -0.316; in assay [5] it was -0.56; in [6], 0.108. The PBM binding z-score in assay [7] was 0.546; in [8], 0.112; in [9] it was -0.237; in [10] it was -0.0411; in [11], -0.462; in assay [12] it was -0.173. The PBM binding z-score is -1.64 in [13]; -0.217 in [14]; 0.315 in assay [15]; 0.103 in [16]; -0.146 in assay [17]; 0.0615 in assay [18]. Also, the PBM binding z-score is 0.574 in assay [19] and 0.136 in assay [20].

With TCGCGTAGGTTACCAATGGGGCATTCAGCTTTCT, the PBM binding z-score in assay [1] is -0.205; in assay [2], 1.54; in [3], -0.559; in assay [4], 1.01; in [5], -0.67; in assay [6], 0.898. For the same sequence, the PBM binding z-score in assay [7] is -0.342; in assay [8], 0.743; in assay [9], 1.41; in assay [10], 0.958; in assay [11], 1.28; in assay [12], 0.245. The PBM binding z-score in assay [13] is -1.11; in assay [14] it was -0.793; in [15] it was -0.721; in assay [16] it was 0.0701; in assay [17], -1.03; in [18], 0.355. Moreover, the PBM binding z-score is -1.2 in assay [19] and 1.05 in assay [20].

Consider CCTACTCGGCCATCAGGTCATTGATATCAACGTT, for which the PBM binding z-score stood at 2.3 in [1]; 1.76 in assay [2]; 2.13 in [3]; 2.26 in assay [4]; 1.01 in [5]; 2.16 in assay [6]. Also, the PBM binding z-score was 1.06 in [7]; 1.62 in assay [8]; 0.262 in [9]; 1.02 in assay [10]; 2.58 in assay [11]; 2.67 in [12]. In addition, the PBM binding z-score in [13] is 0.141; in assay [14], -0.00439; in [15] it was 2.27; in [16], 2.02; in assay [17], 1.21; in [18], 2.36. The PBM binding z-score in assay [19] is 1.12; in assay [20] it was 2.29.
